The full list was thinned out, with hits kept by preference.
GIRK2 activator = GIRK2 channel activators by thallium flux; 34,000 tested, under 10 active; activation (% efficacy), % for hits at 37.5 µM; HEK293 GIRK2/NPY4 cells, thallium flux fluorescence; P48051;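 active = primary screen hit, no activity in plain HEK293 cells, and in GIRK2-only cells above 5% efficacy rising with concentration; inactive = the rest, including fluorescent compounds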;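 note: efficacy is normalized control-subtracted fluorescence 15 s after thallium addition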
AMPAR-TARP mod = modulators of AMPA receptor GluA2-stargazin complexes; O88602+P19491; HEK293 GluA2+stargazin, membrane potential dye (FDSS), glutamate EC50; hits were called plate by plate, in both directions; calls only at 30 µM; 40,000 tested, 3.5% active; AID 1259245;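 active = any of four per-well response measures lying three or more SD from its plate-wide compound average, in either direction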
Target sequence (O88602 whole entry, looked up): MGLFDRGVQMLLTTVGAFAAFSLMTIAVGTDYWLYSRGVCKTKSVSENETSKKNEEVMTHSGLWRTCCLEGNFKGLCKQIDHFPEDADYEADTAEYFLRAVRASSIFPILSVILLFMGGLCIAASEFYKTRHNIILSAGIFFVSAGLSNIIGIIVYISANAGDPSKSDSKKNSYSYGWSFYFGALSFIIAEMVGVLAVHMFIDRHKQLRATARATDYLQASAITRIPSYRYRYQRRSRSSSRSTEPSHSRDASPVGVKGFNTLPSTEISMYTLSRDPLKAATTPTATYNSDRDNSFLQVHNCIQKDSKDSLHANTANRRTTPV
Target sequence (P19491 whole entry, looked up): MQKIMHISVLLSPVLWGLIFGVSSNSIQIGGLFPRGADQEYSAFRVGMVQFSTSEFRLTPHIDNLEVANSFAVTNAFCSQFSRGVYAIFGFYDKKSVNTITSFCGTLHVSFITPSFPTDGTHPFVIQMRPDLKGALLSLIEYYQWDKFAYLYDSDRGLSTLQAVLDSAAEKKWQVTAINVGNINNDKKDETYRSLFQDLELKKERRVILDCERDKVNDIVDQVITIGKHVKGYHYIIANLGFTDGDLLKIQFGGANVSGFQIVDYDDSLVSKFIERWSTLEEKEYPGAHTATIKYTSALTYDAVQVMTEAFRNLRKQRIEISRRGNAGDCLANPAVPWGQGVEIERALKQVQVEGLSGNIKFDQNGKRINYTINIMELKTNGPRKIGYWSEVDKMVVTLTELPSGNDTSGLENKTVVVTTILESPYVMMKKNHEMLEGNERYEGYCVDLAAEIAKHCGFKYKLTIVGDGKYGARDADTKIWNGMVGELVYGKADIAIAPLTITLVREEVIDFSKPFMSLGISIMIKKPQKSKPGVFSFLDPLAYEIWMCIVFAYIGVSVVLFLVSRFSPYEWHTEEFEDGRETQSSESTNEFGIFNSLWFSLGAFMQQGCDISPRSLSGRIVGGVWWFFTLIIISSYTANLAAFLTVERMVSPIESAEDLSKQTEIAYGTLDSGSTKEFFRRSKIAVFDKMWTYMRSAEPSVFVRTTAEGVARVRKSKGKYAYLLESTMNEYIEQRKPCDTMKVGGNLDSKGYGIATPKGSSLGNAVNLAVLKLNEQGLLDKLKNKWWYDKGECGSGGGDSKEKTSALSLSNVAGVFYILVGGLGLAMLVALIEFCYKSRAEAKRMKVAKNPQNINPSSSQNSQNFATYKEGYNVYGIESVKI
* = called active by the depositor; i = inactive; · = not tested or not shown; + = active, no number.

SMILES | GIRK2 activator | AMPAR-TARP mod
CCN(CC)CCNC(=O)c1cc2cccnc2n(Cc2ccc(F)cc2)c1=O | i | i
Cc1cc([N+](=O)[O-])c(Cl)cc1NC(=O)c1cccnc1 | · | i
COc1ccc(NC2(C#N)CCCCC2)cc1 | i | +
COc1cccc(/C=C2\Oc3cc(OC(=O)N(C)C)ccc3C2=O)c1 | · | i
CS(=O)(=O)c1ccc(CC(=O)Nc2ccc(Cl)cc2C(=O)c2ccccc2Cl)cc1 | · | +
COc1ccc(CC(=O)N2CCCSCC2CN2CCOCC2)cc1OC (centres undefined) | i | ·

Screening results from PubChem BioAssay.
